Assay outcomes (PubChem)
The list is not random: actives were taken first. Their share in the collection is about 12%.
BAZ2B inh = BAZ2B (human) inhibition; Q9UIF8; Potency, µM (top dose mostly 114 µM), for the others: at the top dose activity change, negative = inhibition, hits mostly inhibitors; AlphaScreen BAZ2B-H3K14Ac peptide displacement; hit rate 4.4% among 360,000; note: potency is the fitted concentration of half-maximal effect; % is set by controls: 0 for no effect and ±100 for the full control effect; nearly all actives have a fitted effect of over 60% in size
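AlphaScreen luminescence quantifies BAZ2B engagement of H3K14Ac peptide; the protein and biotinylated peptide are both at 50 nM final, buffer PBS pH 7.4 with 0.01% Tween-20, all steps at room temperature.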
G9a block = inhibitors of human histone lysine methyltransferase G9a; Q96KQ7; G9a H3K9 monomethylation, AlphaScreen, 2 h; Potency, µM (highest dose often 102 µM), for the others: at the top dose activity, negative = inhibition, usual class: inhibitors; hit rate 8.8% among 350,000; AID 504332; note: potency is the fitted concentration of half-maximal effect; % is set by controls: 0 for no effect and ±100 for the full control effect; nearly all actives have a fitted effect of over 75% in size
Target sequence (Q96KQ7 913-1193 limits assumed): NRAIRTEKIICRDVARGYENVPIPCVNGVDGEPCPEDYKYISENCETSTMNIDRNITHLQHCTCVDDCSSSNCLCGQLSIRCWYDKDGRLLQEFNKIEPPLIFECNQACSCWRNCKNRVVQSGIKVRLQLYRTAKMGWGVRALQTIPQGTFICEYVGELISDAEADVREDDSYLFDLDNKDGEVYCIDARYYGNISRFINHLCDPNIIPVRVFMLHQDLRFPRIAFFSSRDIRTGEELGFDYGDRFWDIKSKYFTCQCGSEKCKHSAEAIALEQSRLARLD
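Readings reflect AlphaScreen signal from monomethyl-H3K9 antibody detection. HMT at 20 nM; substrate b-H3K9 500 nM; cofactor SAM 20 uM; 2 h RT reaction; compounds tested as titrations in qHTS with 15 min preincubation.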
HP1b binding inh = inhibitors of HP1-beta chromodomain binding to methylated histone tails. Potency, µM (highest dose often 114 µM), inactives show at the top dose activity change, negative = inhibition, most hits filed as inhibitors. P83916. AlphaScreen HP1-beta / biotin-H3K9me3 peptide binding. AID 540317. hit rate 0.56% among 390,000; note: potency is the fitted concentration of half-maximal effect; nearly all actives have a fitted effect of over 70% in size
Target sequence (P83916 whole entry, looked up): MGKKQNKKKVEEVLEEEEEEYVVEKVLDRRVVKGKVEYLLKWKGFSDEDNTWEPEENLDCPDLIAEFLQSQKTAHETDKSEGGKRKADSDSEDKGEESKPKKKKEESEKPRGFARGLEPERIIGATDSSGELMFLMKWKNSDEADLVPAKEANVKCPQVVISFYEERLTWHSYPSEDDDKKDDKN
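Compound inhibition of the preformed complex between 50 nM HP1-beta and 50 nM biotinylated H3K9me3 peptide was read by AlphaScreen. Buffer was PBS pH 7.4 with 0.01% Tween-20. Incubations ran 30 min at room temperature, with 10 ug/mL donor/acceptor beads.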
JMJD2A Tudor = blocks the human JMJD2A Tudor domain. AlphaScreen JMJD2A-Tudor / H3K4me3 peptide binding. AID 504339. Potency, µM (highest dose often 114 µM), for the others: at the top dose activity change, negative = inhibition, actives largely listed as inhibitors. hit rate 4.4% among 390,000; note: potency is the fitted concentration of half-maximal effect; % is set by controls: 0 for no effect and ±100 for the full control effect; nearly all actives have a fitted effect of over 50% in size
PLK1 PBD inh = PLK1 (human) polo-box domain binding inhibition; P53350; Plk1 PBD binding of FITC phosphopeptide, fluorescence polarization; Potency, µM, without a hit: max response, negative = inhibition, actives largely listed as inhibitors; hit rate 2.8% among 360,000; AID 720504; note: potency is the fitted concentration of half-maximal effect; series mostly up to about 57 µM; % is set by controls: 0 for no effect and ±100 for the full control effect; nearly all actives have a fitted effect of over 65% in size
PI5P4K alpha inh = PI5P4K alpha (human) kinase inhibition | P48426 | PI5P4Kalpha enzyme, ADP-Glo luminescence, 60 min; active compounds read low | max response, % | hit rate 1.2% among 330,000; active = max response of -50% or lower; inconclusive = between -30% and -50%; inactive = -30% or higher; note: value at the top dose of about 77 µM; % is set by controls: 0 for no effect and ±100 for the full control effect
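Human PI5P4Kalpha with substrate in 0.038 M HEPES pH 7.4, 0.28 mM EGTA, 0.1% CHAPS, 5% DMSO; reaction started with 5 microM ATP (final), 60 min at room temperature. ADP formed read by ADP-Glo luminescence.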
Active calls of the source: *; ? = inconclusive; . = no result given; [ ] = another dose, or the depositor's remark. Unless noted, calls come from the whole dose curve; as a rule, active = well fitted curve in the direction sought with a large enough effect; inconclusive = small, poorly fitted or top-dose-only effect, or another doubt; inactive = no such curve, though single readings can be large; an effect the other way counts as inactive or inconclusive.

SMILES	BAZ2B inh	G9a block	HP1b binding inh	JMJD2A Tudor	PLK1 PBD inh	PI5P4K alpha inh
Cc1cc(-c2ccc(C(C)C)c(S(=O)(=O)NCc3ccco3)c2)on1	50µM*	79µM*	23%	-34%	?	-23
Cc1ccc(C(=O)NNC(=O)c2ccccc2O)cc1S(=O)(=O)N1CCCCC1	-35%	5%	40%	-8%	-4%	?
Cc1snc(S(=O)(=O)/C(C#N)=N/Nc2ccc(C(F)(F)F)cc2)c1C#N	?	?	?	?	?	-21
CCS(=O)(=O)N1CC(=O)N(c2ccc(Cl)cc2)C(C)(C(=O)NC2CCCCC2)C1 (stereo not drawn)	2%	2%[59 µM]	44%	5%	.	.
COc1cccc(NC(=O)CSc2ncc3c(n2)-c2ccc(Cl)cc2N(C)S3(=O)=O)c1	-6%	-8%[59 µM]	14%	-8%	.	.
Cc1cccc(C(=O)NCC(=O)OCCOc2ccccc2Cl)c1	4%	14%[2.33 µM]	45%	3%	-5%	20
O=C(NN1S(=O)(=O)c2ccccc2S1(=O)=O)c1ccc(Br)cc1	50µM*	?	65%	-12%	-27%	-2
O=C(C1=C(O)C(=O)N(CCCN2CCOCC2)C1c1ccccn1)c1cccs1 (stereo not drawn)	8%	4%[59 µM]	.	.	.	.
CN(CCCc1cnc[nH]1)C(=S)NCCCN(Cc1ccc(Cl)cc1)c1ccc(Br)cn1	.	.	?	32µM*	.	.
CCOC(OCC)c1nc(N)[nH]c(=O)c1CCCCc1ccccc1	.	.	9%[57 µM]	-15%	-3%	-52*
COc1ccc(C(=O)N/N=C/c2ccc(OC)c(COc3ccccc3)c2)cc1	-27%	31%	24%	-18%	2%	-2
CC(C)(C)OC(=O)N(CCc1ccccc1)Cc1cccc(OCc2cccc(NC(=O)C3CCCC3)c2)c1	.	.	44%	-4%	-7%	10
O=C(/C=C/c1cccs1)NC(=S)NNC(=O)Cc1cccs1	9%	4.5µM*	26%	-5%	-14%	-24
NNC(=O)c1nnsc1-c1csnn1	.	.	22%	79µM*	-7%	-10
COc1cc(/C=C/c2cccc[n+]2C)ccc1OCC(=O)Nc1cccc(Cl)c1	?	50µM*	-10%	-6%	-6%	-14
O=C(O)CN(CC(=O)O)CC(=O)O	.	.	46%	32µM*	?	?
Cc1cccc(NC(c2ccccc2C)c2ccc3ccc(C)nc3c2O)n1 (stereo not drawn)	22µM*	?	-13%	?	.	.
CCOc1ccc(-c2n[nH]c(C(=O)NN)c2C)cc1	1%	8%[59 µM]	12%	-22%	?	1
O=C(CCc1ccccc1)Nc1cccnc1	-8%	18%	31%	-10%	-4%	-1
O=[N+]([O-])c1ccc(C(O)CN2CCN(C/C=C/c3ccccc3)CC2)cc1 (stereo not drawn)	-7%	-5%	3%[57 µM]	-25%	-2%	-5
CCN(CC)CCN1C(=O)C(O)=C(C(=O)c2cc3ccccc3o2)C1c1cccnc1 (stereo not drawn)	-2%	89µM*	50%	-20%[11.4 µM]	-7%	4
CCOC(=O)CS(=O)(=O)c1nc(-c2ccccc2)cc(C(F)(F)F)n1	-12%	35µM*	46%	-12%	11µM*	0
CC(C)(C)C(=O)Nc1nnc(Cc2ccccc2)s1	5%	20%[59 µM]	15%	-4%	-9%	.
Cc1n[nH]c(=O)c2c(NC(=O)COC(=O)Cc3c(F)cccc3Cl)oc(C)c12	-3%	25µM*	40%	-8%	-20%	0
CCCCCCc1cc2cc(C(N)=O)c(=N)oc2cc1O	0%	?	.	.	.	.
SMILES	BAZ2B inh	G9a block	HP1b binding inh	JMJD2A Tudor	PLK1 PBD inh	PI5P4K alpha inh
COc1cccc(OCCn2cccc2/C=C2/C(=N)N3OC(C)=CC3=NC2=O)c1	?	18µM*	-2%	-10%	-20%	0
COc1ccc2nc(C)cc(NCCN3CCOCC3)c2c1	5%	45µM*	-10%	-12%	0%	1
C[C@H](NC(=O)c1[nH]cnc1C(=O)N[C@@H](C)CO)c1ccccc1	.	.	.	.	-8%	4
COc1cc(NC(=O)Cn2c(=O)n(Cc3ccccc3OC)c(=O)c3cccnc32)cc(OC)c1	4%	-13%[59 µM]	16%	-6%	.	.
COc1cccc(/C=C(\C#N)C(=O)Nc2ccc(NC(C)=O)cc2)c1OC	5%	2%[59 µM]	16%	-17%	.	.
CN1CCc2c(n(CC(O)CN(CCO)CCO)c3ccccc23)C1=O (stereo not drawn)	-15%	35µM*	50%	-28%	-22%	0
COc1ccccc1NC(c1cccnc1)c1ccc2cccnc2c1O (stereo not drawn)	14µM*	1.4µM*	?	22µM*	3µM*	?
CNS(=O)(=O)c1ccc(NC(=O)c2csc(C)c2)cc1	-12%	60%	36%	8%	1%	6
COC(=O)[C@H](C)[C@@H]1C[C@@]1(C)[C@@H](NC(=O)OCc1ccccc1)c1ccccc1	-5%	-7%	50%	10%	-7%	-1
O=c1cc(CSc2ccc(Cl)cc2)nc(-c2ccccn2)[nH]1	28µM*	37%	16%	79µM*	3%	8
CCOC(=O)C1=CCN(S(=O)(=O)c2cccc(Cl)c2)C1c1ccc(F)cc1 (stereo not drawn)	.	.	.	.	2%	14
CCN1CCN(c2ccc(N3CCN(C(=O)c4ccc(Br)o4)CC3)nn2)CC1	-3%	9%[2.33 µM]	34%	-9%	-3%	6
Cc1ccc(NS(=O)(=O)c2cc3c(cc2C)OCC(=O)N3)cc1C	.	.	.	-26%	.	.
Cc1[nH]c2ccc(F)cc2c1CCNC(=O)c1cc2cc(Cl)ccc2oc1=O	-30%	5%[59 µM]	41%	-36%	.	.
COc1ccc(/C=N/Nc2cc(C)nc3ccc(OC)cc23)c(OC)c1	-36%	45µM*	-15%	?	-5%	?
CC(=O)Nc1ccc(NC(=O)C/C(C)=N/NC(=O)C(=O)Nc2ccc(C)c(Cl)c2)cc1	-39%	56µM*	38%	-1%	-10%	1
COc1ccc(-c2nnc(NC(=O)C3CCCN3S(=O)(=O)c3cccs3)o2)cc1 (stereo not drawn)	50µM*	-1%	24%	?	-1%	-9
